KDM5B inhibitor: inhibitors of human KDM5B histone demethylase; KDM5B demethylase, FDH-coupled NADH fluorescence (FDH is formaldehyde dehydrogenase); Potency, µM (doses to about 57.7 µM), usual class: inhibitors; 220,000 tested, 2.6% active; AID 1347165; active = well fitted inhibition curve with a large enough effect; note: nearly all actives have a fitted effect of over 70% in size
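Here, H3K4me3 peptide (12.5 µM in substrate mix) is demethylated by KDM5BΔAP, 200 nM final, after 10 min compound exposure. Formaldehyde product is coupled through FDH (0.25 U/mL in mix) to NADH fluorescence; 30-min ΔRFU feeds dose-response curves.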
Each line names hits and unclear results; the compound was inactive in the other large screens. The entries come from a sample that favours hits as a whole.

O=C(CCn1ccc2cc(S(=O)(=O)N3CCCCC3)ccc21)NCC1CCCO1 (centres undefined)	none
Cc1ccc2nc(CO[C@H]3CN(Cc4ccc5c(c4)OCO5)C[C@H]3F)[nH]c2c1	none
COc1cccc(-c2nnnn2[C@H]2CO[C@H]3[C@@H]2OC[C@@H]3NS(=O)(=O)c2ccc(NC(C)=O)cc2)c1	none
O=C(O)c1ccc(C(F)(F)F)cn1	none
O=C(CC1CCOCC1)Nc1ccc(N2CCOCC2)cc1	none
COc1ccc(C)cc1S(=O)(=O)Nc1ccc(Nc2nc(C)cc(N3CCOCC3)n2)cc1	none
CCNC(=O)N1CCOc2ccc(CCC(=O)NCc3nc4ccccc4n3C)cc2C1	none
CC(=O)N1CCN(c2nc(-c3c(C)noc3C)cc3cc(C(C)C)oc23)CC1	none
CCCC/C(=N/NC(=S)Nc1cccc(C)c1)c1ccccc1	none
Cc1ccc(CNC(=O)c2ccc(NC(=O)c3cc4c(=O)[nH]c(C)cn4n3)cc2)cc1	KDM5B inhibitor 3.2µM
COc1ccc2c(c1)c(CN1CCc3nn(C)c(=O)n3CC1)cn2C	KDM5B inhibitor 32µM
Cc1cc(C)c(S(=O)(=O)N2CCCC2c2nc3ccccc3[nH]2)c(C)c1 (centres undefined)	none
O=C(c1ccco1)N1CCC2(CC1)CC(OCC1CC1)CCO2 (centres undefined)	none
CN(Cc1cccnc1)c1nc2c(c(=O)[nH]1)CCN(Cc1cc(Cl)ccc1F)CC2	none
CCC(C)Nc1nc(-c2ccccn2)nc2ccccc12 (centres undefined)	none
Cc1ccccc1COC(=O)C1Cc2ccccc2C(=O)O1 (centres undefined)	none
COc1cc(C#N)ccc1OCCOc1ccccc1C(C)=O	none
COc1ccc(CCN2C(=O)O[C@@H]3CN(c4nc(OC)cc(OC)n4)C[C@@H]32)cc1	none
CN(C)N1C(=O)CC(c2ccc(Cl)cc2Cl)C2=C1CC(C)(C)CC2=O (centres undefined)	none
Cc1ccc(C2CC3CC2C(C(=O)O)C3C(=O)O)cc1C (centres undefined)	none
Cc1ccc(NC(=O)c2nc3ccccc3nc2N2CCCC2)c(C)c1	none
Cc1ccc(C(=O)NCCc2ccccc2)cn1	none
Cc1cn2nc(C(=O)NCCc3cccs3)cc2c(N2CCCC2)n1	none
Cc1ccc2c(C)nc(Nc3nc(C)c(Cc4ccccc4)c(=O)[nH]3)nc2c1	none
COCCNC(=O)c1ccc(-c2nc(CS(=O)c3ccc(C)cc3)c(C)o2)cc1 (centres undefined)	none
O=C(Nc1cccc(F)c1)N1CCc2c(c3ccccc3n2CC2CC2)C1	KDM5B inhibitor 22µM
CCOc1ccc(C2Cn3nnc(-c4nc(-c5ccccc5)no4)c3CO2)cc1 (centres undefined)	KDM5B inhibitor 28µM
Cc1ccc(C(=O)NCc2nnc3c(-c4nc(C(C)C)no4)cccn23)cc1C	KDM5B inhibitor 28µM
Cc1cc(S(=O)(=O)N2CCOC23CCN(C(=O)c2ccccc2C(F)(F)F)CC3)ccc1F	none
O=c1[nH]c(N2CCOCC2)nc2c1CCN(Cc1cc(F)ccc1F)CC2	none
CC(=O)c1ccc(OCc2cccc(C(N)=O)c2)cc1	none
O=C(CCC1CCCC1)N1CCc2c([nH]c3ccccc23)C1c1ccc(F)cc1 (centres undefined)	none
COc1ccccc1-n1nc(-c2c(C)nc3scc(CC(=O)NCc4ccco4)n3c2=O)cc1C	KDM5B inhibitor 28µM
CC(=O)NC(C)C(=O)NC(C)c1ccc(Cl)cc1 (centres undefined)	none
CC(C)(C)c1ccc(-c2noc(-c3ncn4c3COC(c3ccc(F)cc3)C4)n2)cc1 (centres undefined)	none
CC(C)(Oc1nn(CCN2CCOCC2)c2ccccc12)C(=O)NCCOc1ccccc1	none
COC(=O)CC(NC(=O)Nc1cccn2nc(C)nc12)c1ccccc1 (centres undefined)	none
O=C(COc1coc(CN2CCCCC2)cc1=O)NCc1ccccc1Cl	none
O=C(NC1CCN(c2cc(-c3cccs3)[nH]n2)CC1)c1ccc(Cl)cc1	none
Cc1ccc(C)c(-n2nc(-c3c(C)nc4scc(CC(=O)NCc5ccco5)n4c3=O)cc2C)c1	KDM5B inhibitor 20µM
CCCCCCCCCCS(=O)CCCl (centres undefined)	none
CCCn1c(SCC(=O)Nc2nncs2)nnc1C1CC1	none
CCC(O)c1cc2n(n1)CCCN(C(=O)CCc1ccsc1)C2 (centres undefined)	none
Cc1[nH]cnc1-c1nccn1-c1ccc(NC(=O)CN2CCOCC2)cc1	none
Cc1cc(C)c(NC(=O)CN(C)c2nc(CN3CCOCC3)nc3sc(C)c(C)c23)c(C)c1	none
O=C1COCC2(CN1Cc1cccc(OC(F)(F)F)c1)CN(C(=O)Cc1cccnc1)C2	none
CCOc1ccc(C2Cn3nnc(-c4nc(-c5cccc(Cl)c5)no4)c3CO2)cc1 (centres undefined)	none
CC(NCc1ccc(-c2ccccc2)o1)c1ccccc1 (centres undefined)	none
CC1CCCCN1CCNC(=O)CCCc1nc2ccccc2[nH]1 (centres undefined)	none
CN(c1ccccc1)c1cc(=O)c2ccnc(-c3cccnc3)c2o1	none
CN(C)c1ccc(-c2nc(C3CCOC3)no2)cc1 (centres undefined)	none
CCOc1ccc(-c2cc3c(=O)n(CCNC(=O)c4ccccc4OC)ccn3n2)cc1	KDM5B inhibitor 31.6µM
OC1(CNc2cc(C(F)(F)F)nc(N3CCCC3)n2)CCCNCC1 (centres undefined)	KDM5B inhibitor 25µM
COc1ccc(S(=O)(=O)NC2CCN(C(=O)Nc3cc(Cl)ccc3OC)CC2)cc1	none
CC1=C[C@@H](CNC(=O)C2CC2)[C@H](C(C)C)C[C@H]1CC(=O)Nc1ccccn1	none
CC(C)=CCC1(CO)CCCN(CC(=O)N2CCCCCC2)C1 (centres undefined)	none
CCc1noc(C)c1C(=O)Nc1sc(Cc2ccccc2)cc1C(N)=O	none
C[C@]1(CO)[C@H]2Cc3sc(NC(=O)C4CCCCC4)nc3[C@@H](CC(=O)N3CCOCC3)[C@]2(C)CC[C@H]1O	none
Cc1ccc(NC(=O)Cn2c(-c3ccc(F)cc3)nc(C)c(CCO)c2=O)c(C)c1	none
CC(=O)NC(C)C(=O)O (centres undefined)	none
COCc1ccccc1CNC(=O)CC(C)(C)C	none
O=C(NCCc1ccc(Cl)cc1)c1nc(-c2cccnc2)c2cnccn12	KDM5B inhibitor 25µM
Cc1cccc(-n2nnnc2SCc2nc(N)c3ccccc3n2)c1	none
CCc1c(C(=O)Nc2cccc(OC)c2)cnn1-c1ccc(OC)nn1	none
CC(C)(C)CC(=O)Nc1nc2c(s1)C[C@@H]1[C@](C)(CO)[C@H](O)CC[C@@]1(C)[C@@H]2CC(=O)N1CCC(C(N)=O)CC1	none
O=C(O)c1ccc2oc(-c3ccccc3F)nc2c1	none
O=C(c1cc(-c2ccc(Cl)cc2Cl)c2nncn2n1)N1CCOCC1	KDM5B inhibitor 79.4µM
CCCOCCNC(=O)c1c(C)noc1-c1ccc(OC(F)(F)F)cc1	none
O=C(CNc1ccccc1C(=O)NCc1ccco1)NC(=O)NCc1ccccc1	none
O=c1cc(-c2cnccn2)oc2c(Nc3ccccn3)nccc12	KDM5B inhibitor 40µM
O=C1NC2(CCCN(C(=O)c3ccccc3)C2)COc2ccccc21 (centres undefined)	none
COc1ccccc1-c1ccnc(N[C@H]2CO[C@H]3[C@@H]2OC[C@@H]3NC(=O)c2ccccc2)n1	KDM5B inhibitor 35µM
O=C1NC2(CCN(Cc3ccsc3)C2)COc2ccccc21 (centres undefined)	KDM5B inhibitor 35.5µM
Cc1ccccc1C(=O)N1CCCC2(C1)Nc1cccnc1NC2=NC1CCCC1 (centres undefined)	KDM5B inhibitor 15.8µM
Cc1ccc(NS(=O)(=O)c2ccc(C(=O)OCC(=O)c3ccc[nH]3)cc2)cc1	none
COc1cccc(CCNC(=O)c2c(C)noc2-c2ccco2)c1	none
CC(=O)c1ccc(NC(=O)N[C@H]2CO[C@H]3[C@@H]2OC[C@@H]3Nc2nccc(C(C)(C)C)n2)cc1	none
C=CCNC(=O)c1ccccc1NC(=O)C1CCC1	none

Compound activity (PubChem)
